In PubChem BioAssay (EPA / NIEHS) one finds outcome and AC50 data, which are given here for 23 compounds.

Where “and” joins values, the source holds several entries; their conditions need not be identical. Identical values can stand only once. Inconclusive results are not listed. Calls of active or inactive are those of the source. How the source made its calls: active means hit-call score of the fitted dose curve at least 0.9, where 1 is the maximum; inconclusive means response in the unintended direction; inactive means score below 0.9.

Chain of human Mitogen-Activated Protein Kinase 1 (MAPK 1), MAPK1 (gene 5594) (P28482 whole entry, looked up): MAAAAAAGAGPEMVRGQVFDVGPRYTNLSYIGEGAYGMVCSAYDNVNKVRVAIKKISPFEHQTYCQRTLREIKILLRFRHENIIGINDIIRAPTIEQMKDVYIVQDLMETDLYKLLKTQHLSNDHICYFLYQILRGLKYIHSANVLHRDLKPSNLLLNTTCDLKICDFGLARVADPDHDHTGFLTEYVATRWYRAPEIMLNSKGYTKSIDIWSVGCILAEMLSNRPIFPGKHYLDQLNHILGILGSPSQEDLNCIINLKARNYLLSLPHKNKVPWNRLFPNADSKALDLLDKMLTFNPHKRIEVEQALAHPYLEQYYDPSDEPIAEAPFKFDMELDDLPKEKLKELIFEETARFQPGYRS

For the test, the target named is human Mitogen-Activated Protein Kinase 1 (MAPK 1), MAPK1 (gene 5594) (UniProt P28482). Put plainly: NVS_ENZ_hMAPK1: NovaScreen (NVS) Enzymatic Assay for human Mitogen-Activated Protein Kinase 1 (MAPK 1) (AID 2283175). As for the experimental part:
NVS_ENZ_hMAPK1 is a biochemical, single-readout assay that uses extracted gene-proteins in a cell-free assay. Measurements were taken 1 hour after chemical dosing in a 384-well plate.NVS_ENZ_hMAPK1 is one of one assay component(s) measured or calculated from the NVS_ENZ_hMAPK1 assay. It is designed to make measurements of enzyme activity, a form of enzyme reporter, as detected with fluorescence intensity signals by Fluorescence and electrophoretic mobility shift technology.Data from the assay component NVS_ENZ_hMAPK1 was analyzed into 1 assay endpoint. This assay endpoint, NVS_ENZ_hMAPK1, was analyzed in the positive analysis fitting direction relative to DMSO as the negative control and baseline of activity. Using a type of enzyme reporter, loss-of-signal activity can be used to understand changes in the enzymatic activity as they relate to the gene MAPK1. Furthermore, this assay endpoint can be referred to as a primary readout, because this assay has produced multiple assay endpoints where this one serves a enzymatic activity function. To generalize the intended target to other relatable targets, this assay endpoint is annotated to the kinase intended target family, where the subfamily is serine/threonine kinase.
Binding assays used specific radioligands (tritiated, iodinated) with non-radioactive competitive displacement ligands in agonist or antagonist protocols (as indicated) and various reference compounds and inhibitors to titrate specific binding to receptors and transporters. Most enzyme assays (CYPs, kinases, phosphatases, proteases, HDACs) used recombinant protein and specific substrates (fluorescence mostly, some colorimetric and radioactive) and inhibitors, followed by a biochemical separation of substrate and product. All assays for the biochemical HTS were initially run in duplicate at a single concentration (10 uM for CYP450 assays and 25 uM for all others). Assay-chemical combinations meeting a pre-defined threshold (e.g., 30% inhibition and other criteria defined below) were then run in singleton concentration-response format with maximum concentration of 20 uM for CYPs and 50 uM for all others. Each assay was run with positive and negative controls, and concurrent controls on every plate. The follow-up (secondary) screen tested active chemical-pairs in concentration series, as well as a few additional assays not tested in the primary screen, some selected negative inactives, and several cases re-run in the concentration series for confirmatory purposes.
On to `CCCCCCCC=O`, for which the compound was called inactive. Take `Cc1nc(-c2ccccn2)ncc1C(=O)Nn1cc(C)c2cc(F)ccc21`: the compound was classed as inactive. Same read-out and setting: to `Cc1cn([C@H]2C[C@H](N=[N+]=[N-])[C@@H](CO)O2)c(=O)[nH]c1=O` belongs “inactive”; to `COc1ccc(OC(F)(F)F)cc1CN[C@H]1CCCN[C@H]1c1ccccc1`, “inactive”. `COCCOC[C@H](CC1(C(=O)NC2CCC(C(=O)O)CC2)CCCC1)C(=O)Oc1ccc2c(c1)CCC2` (stereo partly drawn): the result was inactive.

`Cc1ncc([C@@H](CCCCCCc2ccc3c(n2)NCCC3)CC(=O)O)cn1`: the compound was classed as inactive. Still for that read-out and setting: to `COCCO` belongs “inactive”.

On to `S=C([S-])NCCNC(=S)[S-].[Mn+2]`, for which the concentration at half-maximal activity (AC50) was 5.17 µM (active). On to `c1ccc2ccccc2c1`, for which the compound was called inactive.

Consider `CCCOc1ccc(S(=O)(=O)N2CCN(CC)CC2)cc1-c1nc2c(CC)n(Cc3ccccn3)nc2c(=O)[nH]1`, for which the outcome was inactive. Take `O=C(O)c1cccc(C[C@@H]2COc3ccc(OCc4nc5cc(F)ccc5s4)cc3[C@@H]2O)c1`: the call was inactive.

With `S=C(S)NCCNC(=S)S.[Mn+2].[S-]C([S-])=NCCN=C([S-])[S-].[Zn+2]`, the AC50 was 7.49 µM (active) and 1.15 µM (active). Take `Cc1ccc(-c2cc(C(F)(F)F)nn2-c2ccc(S(N)(=O)=O)cc2)cc1`: the result was inactive.

Take `NCCO`: the compound was classed as inactive.

`CC(C)(c1ccc(O)cc1)c1ccc(O)cc1`: the compound was classed as inactive.

As to `O=C(Nc1ccc([N+](=O)[O-])cc1Cl)c1cc(Cl)ccc1O`, the compound was called inactive. Still for that read-out and setting: to `CCc1c(C(=O)NN2CCCCC2)nn(-c2ccc(Cl)cc2Cl)c1-c1ccc(Br)cc1` belongs “inactive”; to `CC(C)CCCCCCc1ccc(O)cc1`, “inactive”.

For `C[Si]1(C)O[Si](C)(C)O[Si](C)(C)O[Si](C)(C)O1`, the result was inactive.

Take `CCCc1cc(=O)[nH]c(=S)[nH]1`: the compound was called inactive. The same measure, in the same setting: as for `Nc1ccn([C@@H]2O[C@H](CO)[C@@H](O)[C@@H]2O)c(=O)n1`, the entry is “inactive”; as for `CCOC(N)=O`, “inactive”. Same read-out and setting: to `CN(C)C(=O)NC1(c2ccccc2)CCN(CCC[C@]2(c3ccc(Cl)c(Cl)c3)CCCN(C(=O)c3ccccc3)C2)CC1` belongs “inactive”.
